The values below come from PubChem BioAssay AID463082 (The Scripps Research Institute Molecular Screening Center, 2010).

Molecules are shown by their SMILES. Among all 330,000 compounds or so, about 4,900 (1.5%) were called active. The entries come from a sample that favours actives as a whole. Unmarked numbers belong to inactive results.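 The calls were made as follows: active = inhibition above the mean inhibition across the screen plus 3 SD (cut at about 25% in these data); inactive = the rest.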

In this assay the target is Platelet-activating factor acetylhydrolase (Homo sapiens) (UniProt Q13093). As to the kind of experiment: pPAFAH enzyme inhibitors, primary screen, biochemical, fluorescence polarization, human (AID 463082).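 Also: inhibitors block binding of the rhodamine activity-based probe so polarization drops; 0% = enzyme with DMSO and 100% = wells lacking pPAFAH.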 The settings on record: recombinant pPAFAH, FP-rhodamine probe fluorescence polarization; at 3.39 µM; active compounds read high.
Sequence of Platelet-activating factor acetylhydrolase (Homo sapiens) (Q13093 whole entry, looked up): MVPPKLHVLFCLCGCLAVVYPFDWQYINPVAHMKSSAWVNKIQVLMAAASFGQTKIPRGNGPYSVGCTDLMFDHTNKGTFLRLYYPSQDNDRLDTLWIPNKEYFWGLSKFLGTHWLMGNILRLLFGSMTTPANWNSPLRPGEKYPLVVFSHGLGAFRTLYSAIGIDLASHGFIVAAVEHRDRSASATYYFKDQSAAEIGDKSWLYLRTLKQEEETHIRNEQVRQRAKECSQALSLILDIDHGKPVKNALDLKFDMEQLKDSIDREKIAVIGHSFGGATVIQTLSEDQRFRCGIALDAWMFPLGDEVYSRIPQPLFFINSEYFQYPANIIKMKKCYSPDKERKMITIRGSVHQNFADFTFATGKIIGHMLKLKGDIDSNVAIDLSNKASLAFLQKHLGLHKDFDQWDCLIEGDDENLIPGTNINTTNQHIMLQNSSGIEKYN
With `Cc1ccc(NC(=O)N2CCC(c3nc4c(nnn4Cc4c(F)cccc4Cl)c(=O)[nH]3)CC2)cc1`, the inhibition is 27.7% (active). The result for `OCCCC1CCCCN1Cc1nc(Cc2ccccc2Cl)no1` (stereo not given) reads -2.08%; that for `CCC1CCCCN1C(=S)NC(=O)c1ccco1` (stereo not given), -4.39%; that for `COc1ccc(S(=O)(=O)NCc2cccnc2)cc1NC(=O)c1ccc(C)cc1`, 0.8%.

Consider `O=C(CC1C(=O)NCCN1CC(c1ccccc1)c1ccccc1)NCCc1cn[nH]c1` (stereo not given), for which the inhibition is 7.44%.

As to `CN(CC(=O)Nc1ccc(OC(F)(F)F)cc1)C(=O)C1CCC1`, the inhibition was 2.02%.

Regarding `CN(CCOc1ccccc1)C(=O)c1cc(-c2ccco2)nc2ccccc12`, the inhibition is 17.3%.

`O=S(=O)(N/N=C\c1cccn1-c1ccccc1)c1ccc2ccccc2c1`: the inhibition is 25% (active). Next, `CC(=O)Nc1ccc(S(=O)(=O)N2CCN(C(=O)c3ccccc3F)CC2)cc1`: -5.31%; `S=C(NCC1CCCO1)N1CCN(c2ccc(Cl)c(Cl)c2)CC1` (stereo not given): 14.9%. Next, `CCCCn1c(N)c(N(CC)C(=O)c2ccccc2C(F)(F)F)c(=O)[nH]c1=O`: -0.54%.

With `C/C(=N/N1CCN(Cc2cccc3ccccc23)CC1)c1cccnc1`, the inhibition is -3.57%. Next, `Cc1cc(C(=O)N/N=C/c2ccc(O)c([N+](=O)[O-])c2)c(C)n1-c1ccc(F)cc1`: 33.4% (active); `CC1(c2ccc3ccccc3c2)NC(=O)N(CC(N)=O)C1=O` (stereo not given): 1.23%. In the case of `CC1CC1C(=O)OCC(=O)Nc1cccc(F)c1` (stereo not given), the inhibition is 13.3%. Next, `Cn1ncc(N2CCN(S(=O)(=O)c3ccc(Br)cc3)CC2)c(Cl)c1=O`: -5.38%.

Take `Cn1c(CCC(=O)OCC(=O)NCc2ccccc2Cl)nc(=O)c2ccccc21`: the inhibition is 1.56%. For `C[C@H](CO)N1C[C@H](C)[C@@H](CN(C)C(=O)Nc2ccc3c(c2)OCO3)Oc2c(cccc2N(C)C)C1=O`, the inhibition is 3.8%. With `Cc1cc2nc3c(=O)n(Cc4ccccc4)c(=O)[nH]c3nc2cc1N`, the inhibition is 59.1% (active). As for `O=C(Cn1ncc2c3ccccc3n(Cc3ccccc3)c2c1=O)NCc1ccccn1`, the inhibition is -0.14%. Next, `O=C(COc1ccccc1)N1CCN=C1SCc1cccc(F)c1`: 4.42%; `COC(=O)c1cc(S(=O)(=O)N2CCN(c3cc(C)ccc3C)CC2)c[nH]1`: -4.07%; `Cc1ccc(S(=O)(=O)N2CCN(C(=O)COC(=O)CNC(=O)c3ccc(C(C)(C)C)cc3)CC2)c(C)c1`: 18%.

In the case of `COc1ccc(N2CC(C(=O)NCCN3C(=O)S/C(=C\c4cccnc4)C3=O)CC2=O)c(OC)c1` (stereo not given), the inhibition is 65.4% (active). The result for `CCN1CCN(C(=O)CCN2C(=O)c3ccccc3C2=O)CC1` reads -1.23%.
